Experimental data published in PubChem BioAssay AID624330 (Southern Research Specialized Biocontainment Screening …, 2012).
Out of some 340,000 compounds screened, about 2,100 (0.62%) were called active.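 The calls were made as follows: active = first-screen hits whose inhibition reached a set limit at any dose in the follow-up dose series; inconclusive = inhibition above the set first-screen limit but never retested; inactive = the rest.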 Not all results are given here. Potency and affinity values are given separately.

Molecular target: Rac GTPase-activating protein 1 (Homo sapiens) (UniProt Q9H0H5)
Experiment: blockers of MgcRacGAP-driven Rac1 GTP hydrolysis – biochemical, ADP Hunter fluorescence, primary and confirmatory, confirmation (AID 624330);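 also: fluorescence reports GDP produced by GAP-driven GTP hydrolysis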
Details: MgcRacGAP-stimulated Rac1 GTP hydrolysis, at 30 µM, stronger effect = higher value, GST-tagged Rac1 F28L mutant substrate

Sequence of Rac GTPase-activating protein 1 (Homo sapiens) (Q9H0H5 whole entry, looked up): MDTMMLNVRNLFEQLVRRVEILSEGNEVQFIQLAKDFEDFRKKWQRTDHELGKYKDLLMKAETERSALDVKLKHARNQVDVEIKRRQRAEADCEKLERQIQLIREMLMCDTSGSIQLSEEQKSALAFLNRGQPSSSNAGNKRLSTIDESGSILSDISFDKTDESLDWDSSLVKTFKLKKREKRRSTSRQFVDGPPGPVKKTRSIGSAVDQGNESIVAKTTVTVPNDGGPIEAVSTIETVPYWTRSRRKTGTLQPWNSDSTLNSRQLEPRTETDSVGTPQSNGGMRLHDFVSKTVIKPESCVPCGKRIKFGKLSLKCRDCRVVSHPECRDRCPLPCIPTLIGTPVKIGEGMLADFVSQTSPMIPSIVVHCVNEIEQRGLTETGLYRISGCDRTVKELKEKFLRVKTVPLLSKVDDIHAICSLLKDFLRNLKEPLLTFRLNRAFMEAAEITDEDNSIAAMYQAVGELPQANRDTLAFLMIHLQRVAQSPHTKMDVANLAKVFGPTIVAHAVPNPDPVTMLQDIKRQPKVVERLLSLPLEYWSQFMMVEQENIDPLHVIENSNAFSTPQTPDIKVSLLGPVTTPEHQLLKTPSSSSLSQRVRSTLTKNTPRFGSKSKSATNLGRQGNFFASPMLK

inhibition, inactive:
CCOC(=O)COc1nc(OC)nc(N2CCOCC2)n1 13%
Nc1ccc2nc(-c3cccc(-c4nc5ccc(N)cc5[nH]4)c3)[nH]c2c1 25.9%
Nc1ccc(-c2nc3ccccc3[nH]2)cc1 8.27%
Nc1cccc(-c2nc3ccccc3[nH]2)c1 8.22%
Nc1ccc2nc(C(F)(F)F)[nH]c2c1 7.12%
O=C(OCC(=O)N1CCN(C(=O)c2ccco2)CC1)c1sc2cc(F)ccc2c1Cl 3.78%
COC(=O)c1ccc(C(=O)OC)c(NC(=O)CN(C)Cc2cccc(Cl)c2Cl)c1 5.99%
Cc1nc2cc3nc(C)sc3cc2s1 10.8%
COc1ccc(CCC(=O)N/N=C/c2ccc3c(c2)OCO3)cc1 4.06%
O=C(Cc1ccc(Cl)cc1)N/N=C/c1ccccc1 3.03%
O=C(CCc1ccc(O)cc1)NN=Cc1ccc2c(c1)OCO2 28.7%
O=C(Cc1ccc(Cl)cc1)N/N=C/c1cccc(O)c1 -4.31%
O=C(CCC(=O)OCc1ccc([N+](=O)[O-])cc1)Nc1ccc(F)cc1 4.88%
O=C(CC(c1ccccc1)c1ccccc1O)NCCN1CCOCC1 (stereo not given) -6.2%
Nc1ccccc1-n1c(=O)n(Cc2ccccc2F)c(=O)c2[nH]cnc21 3.12%
C=CCn1c(SCc2cc(=O)n3cc(C)ccc3n2)nnc1-c1cccc(C)c1 8.24%
CSCC[C@H](NC(=O)OC(C)(C)C)C(=O)N1CCC(C(=O)NCC(=O)Nc2ccc(C)cc2)CC1 -4.04%
COCCNC(=O)c1ccc(-c2csc(C)n2)cc1 3.59%
C[C@@H]1CN([C@H](C)CO)C(=O)c2cc(Br)cnc2O[C@@H]1CN(C)C(=O)C1CCOCC1 8.56%
CNc1nnc(-c2ccncc2)s1 6.68%
CNc1nnc(-c2cccc(N(C)C)c2)s1 4.36%
Cc1cc(OCC(=O)NCC2CCC(C(=O)O)CC2)c2c(C)c(Cc3ccccc3)c(=O)oc2c1 (stereo not given) 1.13%
CCCc1cc(=O)[nH]c(SCC(=O)NC)n1 2.55%
CCCCNC(=O)c1ccc(CS(=O)(=O)c2ccc(OC)cc2)o1 -10.9%
CCOc1ccc(S(=O)(=O)Nc2ccc(C(=O)NCC(c3ccc(OC)cc3)N3CCOCC3)cc2)cc1 (stereo not given) 5.24%
COc1ccc(CN2CCC(=O)N(CCO)CC2)cc1OC 7.88%
O=C(c1ccco1)N1CCN(Cc2cn[nH]c2-c2ccc(F)cc2F)CC1 -5.62%
Cn1c(=O)[nH]c(Nc2ccccc2)c([N+](=O)[O-])c1=O 5.65%
Cn1c(=O)[nH]c(Nc2ccc(F)cc2)c([N+](=O)[O-])c1=O 8.12%
Cc1ccc(C(=O)NCCCNC(=O)c2ccco2)cc1 4.3%
CN(CC(=O)Nc1c(Cl)cccc1Cl)C(=O)C1CCN(C(=O)Nc2ccccc2)CC1 -1.59%
COc1ccccc1CCC(=O)OCC(=O)Nc1ccc(C(N)=O)cc1 -2.01%
Cc1ccc(S(=O)(=O)N2CCCCC2)cc1NC(=O)CSc1nc(N)cc(=O)[nH]1 4.78%
COC(=O)c1c(N)sc(C(=O)N2CCOCC2)c1C 8.37%
Cc1c(-c2ccccc2)sc(Br)c1C(=O)N1CCOCC1 2.64%
Cc1ccc(N(C(C)C(=O)O)S(=O)(=O)c2cccnc2)cc1 (stereo not given) 4.39%
COc1cc([N+](=O)[O-])ccc1-c1ccc(/C=C2\C(=O)ON=C2c2ccccc2)o1 25%
Cc1ccc(C2=NOC(=O)/C2=C\c2ccccc2)cc1 8.59%
CN(C)/C=C1\C(=O)ON=C1c1ccccc1 11.7%
Cc1ccc(C2=NOC(=O)/C2=C\C=C\c2ccccc2)cc1 6.67%
O=C1ON=C(c2ccccc2)/C1=C/c1cccnc1 3.82%
COc1ccc(/C=C2\C(=O)ON=C2c2ccccc2)cc1 24.6%
O=C1ON=C(c2ccccc2)/C1=C\c1ccco1 19.1%
O=C1ON=C(c2ccccc2)/C1=C/c1ccc(-c2ccccc2[N+](=O)[O-])o1 7.69%
Cc1ccc(CNS(=O)(=O)NCc2ccc(Cl)cc2)cc1 0.28%
COc1ccc(N2CCN(C(=O)COC(=O)CCS(=O)(=O)c3ccc(C)cc3)CC2)cc1 20.8%
O=S(=O)(c1ccc2ccccc2c1)N1CCNCC1 11.3%
COc1ccc(CNC(=O)CN(C(=O)CCC(=O)Nc2ccccn2)c2cccc(C)c2C)cc1 6.1%
CCc1nnc(NC(=O)CSc2nnc3ncccn23)s1 4.86%
CC(=O)Nc1cccc(NC(=O)CSc2n[nH]c(-c3ccccc3)n2)c1 2.62%
O=[N+]([O-])c1ccccc1S(=O)(=O)N1CCCc2ccccc21 -4.93%
O=c1cc(O)c2ccc(O)cc2o1 11.2%
COc1ccc(-c2oc3cc(O)c(OC)c(O)c3c(=O)c2OC)cc1O 26.4%
O=c1c(O)c(-c2ccccc2)oc2cc(O)cc(O)c12 9.81%
COc1ccc(-c2coc3cc(O)ccc3c2=O)cc1 -1.73%
O=c1c(O)c(-c2ccc(O)c(O)c2)oc2cc(O)cc(O)c12 24.2%
O=c1c(O)c(-c2cc(O)c(O)c(O)c2)oc2cc(O)cc(O)c12 -51.5%
O=c1c(-c2ccc(F)cc2)coc2cc(O)ccc12 2.56%
COc1c(-c2ccc(O)cc2)oc2cc(O)cc(O)c2c1=O 8.09%
CC1(C)CC(=O)C(N=Nc2ccc3ncsc3c2)=C(O)C1 9.23%
Cc1cc(C)c(/C([O-])=C(/C(=S)Nc2ccc(SC(F)F)cc2)[n+]2ccccc2)cc1C -14.3%
Cc1cc(C(=O)N2CCCC(N3CCN(c4cccc(Cl)c4)CC3)C2)n(C)n1 (stereo not given) 9.25%
O=C(COc1ccccc1)N[C@@H]1c2ccccc2CC[C@@H]1OCc1ccccc1 3.68%
CCN(C(=S)NC(=O)c1ccco1)c1cccc2ccccc12 15.5%
N/C(Cc1ccc(Cl)cc1Cl)=N\OC(=O)Cc1cccs1 6.38%
O=C(COc1ccc(-c2nnco2)cc1)NC1CCS(=O)(=O)C1 (stereo not given) 2.22%
Cn1c(SCC(=O)N2CCc3ccccc3C2)nnc1-c1cccs1 -0.2%
COc1cc(C=C2C(=O)c3ccccc3C2=O)ccc1O 15.4%
COc1ccc(/C=C2\CCc3ccccc3C2=O)cc1O 12.2%
COc1cccc(/C=C2\CCc3ccccc3C2=O)c1 7.06%
COc1cc(/C=C2/CCc3ccccc3C2=O)cc(OC)c1OC 4.12%
COc1cc(/C=C2\CCc3ccccc3C2=O)cc(OC)c1OC 4.54%
COc1cc(C=C2C(=O)c3ccccc3C2=O)cc(OC)c1 5.79%
Cc1nc(NCC(c2ccccc2)N(C)C)c2c(C)c(C)sc2n1 (stereo not given) 7.93%
C=CCNC(=O)CN1CCN(Cc2ccc3c(c2)OCO3)CC1 6.33%
O=C(NNc1ccccc1[N+](=O)[O-])NC1CCCCC1 2.65%
Cc1ccc(NC(=O)CCn2c(=O)c3cccn3c3ccccc32)cc1C 7.75%
CN(CC(=O)Nc1ccccc1N1CCCC1)S(=O)(=O)c1ccc(F)cc1 3.64%
CCOC(=O)NNC(=O)c1[nH]c2ccc(Br)cc2c1-c1ccccc1 9.63%
O=C(O)c1cccc(Nc2nc(C(F)(F)F)nc3ccccc23)c1 2.84%
OCCN(CCO)c1ccc(C(c2ccccc2Cl)c2ccc(N(CCO)CCO)cc2Cl)c(Cl)c1 4.93%
OCCN(CCO)c1cc2c3ccccc3ccc2c2ccccc12 16%
CC(Oc1cc2oc(=O)c3c(c2cc1Cl)CCCC3)C(=O)NCCN1CCOCC1 (stereo not given) 11.2%
CCC(C)c1ccc(NC(=S)NCCn2cc(Cl)cn2)cc1 (stereo not given) 10.6%
CC1Cc2ccccc2N1C(=S)Nc1ccc(S(N)(=O)=O)cc1 (stereo not given) 10.7%
CC(NCc1ccc(S(N)(=O)=O)cc1)C(=O)N1CCc2ccccc21 (stereo not given) 16.2%
CCOC(=O)N1CCN(c2c(N3CCN(c4ccc(F)cc4)CC3)c(=O)c2=O)CC1 6.14%
O=C(CCCn1c(=S)[nH]c2cc3c(cc2c1=O)OCO3)NCCc1ccccc1Cl 9.48%
Nc1ccc(Nc2ccncc2[N+](=O)[O-])cc1 8.85%
Cc1ccc(Nc2nc(-c3ccncc3)cs2)cc1 8.27%
Clc1ccc(Nc2nc(-c3ccncc3)cs2)cc1 9.41%
Nc1ccc(C(=O)Nc2ccc(Nc3ccncc3)cc2)cc1 5.48%
CSc1cc(/C=N/O)c(SC)s1 3.21%
CCCn1c2ccccc2c2cnn(CC(=O)N3CCN(C4CCCCC4)CC3)c(=O)c21 10.4%
O=C(O)c1cc([N+](=O)[O-])cc([N+](=O)[O-])c1N1CCN(c2cccc(C(F)(F)F)c2)CC1 -6.28%
COc1ccc(N(C(=O)COc2ccc(C)cc2)S(=O)(=O)c2ccc(C)cc2)cc1 3.97%
CC(C)(C)c1ccc(/C=C2\Oc3cc(O)ccc3C2=O)cc1 5.28%
COc1ccc(/C=C2\Oc3cc(OCC(N)=O)ccc3C2=O)cc1OC 10.9%
O=C1/C(=C/c2cccc(F)c2)Oc2cc(O)ccc21 6.11%
O=C1/C(=C/c2ccc(Br)cc2)Oc2cc(O)ccc21 7.31%
